Screening results deposited in PubChem BioAssay by The Scripps Research Institute Molecular Screening Center.
The list is not random: actives were taken first. Their share in the collection is about 3.5%.
FBW7 activator = human FBW7 E3 ligase activation, primary screen; AID 1259310; 0.13% of 650,000 active; Q969H0; normalized activity (activation), % at 26.1 µM; AlphaScreen FBW7–phospho-cyclin E peptide binding, activator screen; in the data active = normalized activity above about 1.9%;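 also: purified mutant Fbw7 with reduced substrate affinity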
GPR151 activ = human GPR151 activation; activation, % at 11.2 µM; PathHunter beta-arrestin GPR151 cells, luminescence; 1% of 650,000 active; Q8TDV0; in the data active = activation above about 4.9%
Target sequence (Q8TDV0 whole entry, looked up): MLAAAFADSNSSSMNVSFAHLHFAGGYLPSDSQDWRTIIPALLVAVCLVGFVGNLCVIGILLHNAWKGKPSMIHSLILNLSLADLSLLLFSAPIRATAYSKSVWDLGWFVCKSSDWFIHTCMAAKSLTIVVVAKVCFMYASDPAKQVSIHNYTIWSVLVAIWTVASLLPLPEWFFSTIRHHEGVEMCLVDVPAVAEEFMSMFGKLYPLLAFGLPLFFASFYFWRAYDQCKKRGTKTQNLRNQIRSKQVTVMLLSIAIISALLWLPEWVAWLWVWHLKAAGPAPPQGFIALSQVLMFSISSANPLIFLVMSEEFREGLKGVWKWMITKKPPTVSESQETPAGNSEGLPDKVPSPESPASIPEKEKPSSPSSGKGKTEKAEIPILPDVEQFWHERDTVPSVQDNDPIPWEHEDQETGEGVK
TEAD-YAP block = TEAD-YAP interaction inhibition. 1.4% of 640,000 active. inhibition, % at 9.12 µM. AID 1259422. HEK-TIYL cells, TEAD-Gal4/YAP UAS-luciferase luminescence; in the data active = inhibition above about 32%
MITF primary = inhibitors of human MITF. O75030. AlphaScreen MITF homodimerization, bead proximity signal. inhibition, % at 2.6 µM. 0.91% of 650,000 active; in the data active = inhibition above about 50%
GPR151 confirm = confirmation of human GPR151 activators | shares compounds with GPR151 activ | GPR151 PathHunter beta-arrestin cells, luminescence, 90 min; % of EA-reagent control over plate median | activation, % at 11.2 µM | 6,700 tested, under 10 active | AID 1508609;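 active = mean percent activation across replicates above the confirmation screen cutoff of 4.91%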
GPR119 counter = GPR119 activation, counter-screen for GPR151 activators; shares compounds with GPR151 activ; GPR119 PathHunter beta-arrestin cells, luminescence, 90 min; 0 = compound-well median, 100 = enzyme-acceptor control; activation, % at 11.2 µM; 0.3% of 6,700 active;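 active = mean percent activation in the counterscreen above 29.09%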;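 also: counterscreen on off-target GPR119 to flag nonselective hits from the GPR151 activator screen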
A number is an active result; - = inactive; . = not tested or not shown.

SMILES	FBW7 activator	GPR151 activ	TEAD-YAP block	MITF primary	GPR151 confirm	GPR119 counter
CCCCCCCC1=NN2C(=N)/C(=C/c3ccc(N(C)C)cc3)C(=O)N=C2S1	-	5.7	-	-	-	-
COC(=O)c1sc2ccccc2c1NC(=O)c1ccc(Oc2ccccc2)cc1	-	10	-	-	-	-
COc1ccc(-c2oc3ncn4nc(-c5cccc6ccccc56)nc4c3c2-c2ccc(OC)cc2)cc1	-	5.3	-	-	-	-
O=C(O)c1cccc(-n2cc(-c3cc(F)cc(F)c3)cn2)c1	-	7.2	-	-	-	-
CCOc1ccc(CCNS(=O)(=O)c2c(C)n[nH]c2C)cc1OCC	-	5.6	-	-	-	-
CC(C)(C)c1ccc(OCC(=O)Nc2ccc(OCC(=O)O)cc2)cc1	-	5.2	-	-	-	-
O=C(CSc1nc2ccccc2o1)Nc1ccccc1Cl	-	-	-	-	.	.
CN1C(=O)c2cccc(NC(=O)c3cc(-c4cccs4)nc4ccccc34)c2C1=O	-	-	-	-	.	.
CN1CCN(C(=O)/C=C/c2ccccc2Cl)CC1	-	-	-	-	.	.
CC(C)(C)n1nc2c(c1NC(=O)c1cccc(F)c1)CSC2	-	-	-	-	.	.
COC(=O)c1ccc(C(=O)Nc2ccc3c4c(cccc24)CC3)cc1	-	-	-	-	.	.
O=C(Cn1c(Cc2ccccc2)nc2sc3c(c2c1=O)CCCC3)Nc1cccc(C(F)(F)F)c1	-	-	-	-	.	.
O=C(N/N=C/c1cccc(O)c1O)c1nn(Cc2ccccc2)c(=O)c2ccccc12	-	-	-	-	.	.
CC(=O)n1c(SCC(=O)Nc2ccc(C(C)C)cc2)nc2ccccc21	-	6.8	-	-	-	-
Cn1c(=O)n(CC(=O)NCc2ccc(F)cc2)c2cccnc21	-	10.1	-	-	-	-
N/C(=N\OC(=O)c1ccccc1Cl)c1ncon1	-	-	-	-	.	.
CCOC(=O)N1CCN(C(=S)Nc2cc(OC)ccc2OC)CC1	-	5.2	-	-	-	-
CC1=CC(C)(C)N(S(C)(=O)=O)c2ccc(OS(C)(=O)=O)cc21	-	-	-	-	.	.
Cc1ccsc1/C=C(\C#N)C(=O)NCc1cccnc1	-	12	-	-	-	-
O=C1N/C(=N/c2ccccn2)SC1Cc1cccc(Cl)c1 (stereo unspecified)	-	-	-	-	.	.
CCCCn1c(=NC(=O)C(C)(C)C)c(C(=O)OCC)cc2c(=O)n3ccccc3nc21	-	5.3	-	-	-	-
Brc1cccc(C2Nc3cccc4cccc(c34)N2)c1	-	-	-	-	.	.
COC(=O)C1(C)NC(c2ccc(O)c(OC)c2)C2C(=O)N(C)C(=O)C21 (stereo unspecified)	-	-	-	-	.	.
CCOC(=O)C(C)Oc1cc(Br)c(C=O)cc1OC (stereo unspecified)	-	-	-	-	.	.
C/C(=N\NC(=O)c1cccc([N+](=O)[O-])c1)c1cccs1	-	-	-	-	.	.
SMILES	FBW7 activator	GPR151 activ	TEAD-YAP block	MITF primary	GPR151 confirm	GPR119 counter
COc1ccccc1/C=C1/NC(=O)N(c2cccc(Cl)c2)C1=O	-	-	-	-	.	.
CCCCOc1ccc(C(=O)Nc2sc(C)c(C)c2C#N)cc1	-	8.3	-	-	-	-
Cc1ccc(Cn2ccnc2SCC(=O)Nc2ccccc2F)cc1	-	8.6	-	-	-	-
O=C(Nc1cc2c3c(c1)CCN3C(=O)CC2)c1cccc(Br)c1	-	-	-	-	.	.
CCOC(CNC(=O)c1ccc2cc[nH]c2c1)(OCC)c1ccncc1	-	7.3	-	-	-	-
CCOC(=O)N1CCN(C(=S)Nc2cc(Cl)ccc2OC)CC1	-	-	-	-	.	.
COc1cc(OC)cc(C(=O)NNC(=O)NC2CCCCC2)c1	-	7.3	-	-	-	-
CC(C)Cc1nc(SCC(=O)Nc2ccccc2)c2c(=O)n(C)c(=O)n(C)c2n1	-	8.1	-	-	-	-
CC1CN(C(=O)CCC(=O)N2CCOCC2)c2ccccc2O1 (stereo unspecified)	-	8.3	-	-	-	-
CO[C@H]1[C@H](NC(=O)c2cccs2)c2ccccc2C12CCN(CC1CC1)CC2	-	-	-	-	.	.
CCn1c(SCC(=O)Nc2ccc(C(N)=O)cc2)nnc1-c1ccco1	-	6.8	-	-	-	-
CCOCCCNC(=O)/C(C#N)=C/c1ccc(Cl)c([N+](=O)[O-])c1	-	-	-	-	.	.
NC(=O)N/N=C/c1cn(-c2ccccc2)nc1-c1cccs1	-	-	-	-	.	.
CSc1cccc(N=CC2=C(O)CC(C)(C)CC2=O)c1	-	7.1	-	-	-	-
COc1ncc(-c2cncc(-c3cccc(O)c3)n2)c(OC)n1	-	12.6	-	-	-	-
CS(=O)(=O)N1CCN(C(=O)c2ccc(Cl)cc2)CC1	-	7.8	-	-	-	-
COC(=O)C1=CN(C)C=C(C(=O)OC)C1c1ccc(OCc2ccccc2)c(OC)c1	-	-	-	-	.	.
CCCC(CCC)C(=O)Nc1ccncc1	-	8.7	-	-	-	-
O=C(c1ccco1)N(Cc1ccccc1F)C1CCS(=O)(=O)C1 (stereo unspecified)	-	5.3	-	-	-	-
Cc1ccc(S(=O)(=O)N(Cc2ccccc2)c2ccccc2C(=O)NC2CCCCC2)cc1	-	-	-	-	.	.
COc1cccc(Nc2ncccc2C(=O)Nc2ccccc2OC)c1	-	-	-	-	.	.
NS(=O)(=O)c1ccc(N/N=C2\CCc3ccccc32)c([N+](=O)[O-])c1	-	7.5	-	-	-	-
O=C(/C=C\Nc1ccc2c(c1)OCO2)c1ccc2ccccc2c1	-	-	-	-	.	.
NC(=O)c1ccccc1Nc1ccnc(Nc2ccc(N3CCOCC3)cc2)c1	-	-	-	-	.	.
COc1ccc(NC(=O)CCCCCn2c(SCc3ccc(F)cc3)nc3ccsc3c2=O)cc1	-	-	-	-	.	.
CCCCOc1ccc(CSc2nncn2N)cc1[N+](=O)[O-]	-	5.1	-	-	-	-
CN(C)S(=O)(=O)N1CCC(Oc2ccc(C(=O)NC3CCCCC3)cc2)CC1	-	-	-	-	.	.
C=Cc1ccc(Cn2c(C(=O)OC)c(NC(C)=O)c3c(C)c(C)sc32)cc1	-	5.4	-	-	-	-
CCc1ccccc1OC[C@@H](O)CNC1CCCc2ccccc21 (stereo partly specified)	-	-	.	-	.	.
CCOC(=O)C1CCCN(C(=O)c2cc(S(=O)(=O)N3CCOCC3)cn2C)C1 (stereo unspecified)	-	9.2	-	-	-	-
